Screening results from PubChem BioAssay.
ERa SRC1 pot: enhancers of ERα–SRC-1 coactivator binding, primary screen, biochemical, TR-FRET, ERα LBD, low estradiol | Estrogen receptor (Homo sapiens), P03372 | TR-FRET ERalpha-LBD/SRC-Cy5 coactivator binding, 2 h; 100 = basal binding, no effect | coactivator binding (% of control), % at 25.6 µM | actives 1.3% (n = 86,000) | AID 639, 2007; in the data active means activity above about 200%;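 further: binding measured in presence of low estradiol as agonist stimulus; 0% = peptide alone without receptor and 100% = receptor with peptide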
Target sequence (P03372 whole entry, looked up, the tested form may be a part): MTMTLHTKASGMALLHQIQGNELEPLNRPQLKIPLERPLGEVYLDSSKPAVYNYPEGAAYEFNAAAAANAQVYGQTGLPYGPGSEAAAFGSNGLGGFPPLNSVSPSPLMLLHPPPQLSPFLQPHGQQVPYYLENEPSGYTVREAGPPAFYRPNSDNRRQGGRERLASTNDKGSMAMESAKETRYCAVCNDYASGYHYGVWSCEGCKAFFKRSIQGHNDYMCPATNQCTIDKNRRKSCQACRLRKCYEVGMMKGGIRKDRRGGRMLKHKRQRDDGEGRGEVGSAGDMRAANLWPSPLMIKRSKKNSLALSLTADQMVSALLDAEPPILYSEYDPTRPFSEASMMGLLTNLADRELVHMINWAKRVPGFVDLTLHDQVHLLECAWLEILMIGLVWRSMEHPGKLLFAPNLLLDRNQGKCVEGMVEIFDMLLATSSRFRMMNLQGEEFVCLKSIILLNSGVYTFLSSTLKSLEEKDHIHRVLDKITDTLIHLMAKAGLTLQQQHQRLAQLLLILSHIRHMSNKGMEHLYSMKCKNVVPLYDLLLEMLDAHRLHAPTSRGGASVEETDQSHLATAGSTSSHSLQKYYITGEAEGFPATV
Candida biofilm: clotrimazole potentiators killing Candida biofilms, primary screen, with clotrimazole, Alamar Blue. C. albicans biofilm + clotrimazole. AID 834, 2007. inhibition, % at 6 µM. actives 0.14% (n = 85,000);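 active means inhibition above 20%; inactive means inhibition below 20%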;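 further: preformed 24 hr biofilms exposed to compound for 48 hr; 0% = biofilm without compound and 100% = blank killed by clotrimazole plus chlorhexidine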
ERb SRC1 inh: inhibitors of ERβ-SRC1 coactivator interaction, primary screen, biochemical, TR-FRET, ERβ LBD, SRC-1 peptide | Estrogen receptor beta (Homo sapiens), Q92731 | TR-FRET ER-beta LBD / SRC1-Cy5 peptide binding; receptor agonist-loaded with 1 µM estradiol | inhibition, % at 25.6 µM | actives 1.3% (n = 86,000) | AID 633, 2007;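 active means compounds whose percent inhibition of the receptor-coactivator binding signal exceeds about 50% in the single-dose screen, limit read from the data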;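 further: 0% = receptor plus peptide wells without compound and 100% = peptide-only wells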
Smad3 FoxH1 inh: Smad3/FoxH1 peptide binding inhibitors, primary screen, biochemical, TR-FRET. TR-FRET Smad3/Dy647-FoxH1 peptide binding, europium anti-His. AID 630, 2007. inhibition, % at 25 µM. Mothers against decapentaplegic homolog 3 (Homo sapiens), P84022. actives 0.29% (n = 88,000);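 active means compounds that reduce the energy-transfer binding signal between the protein and its labelled peptide by more than half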;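 further: 0% = Smad3 plus labelled peptide maximal FRET and 100% = peptide-only background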
MT1-MMP txn act: MT1-MMP promoter reporter activation – cell-based, luciferase luminescence, primary screen; HT1080 MT1-MMP promoter luciferase reporter, overnight; active compounds read high; activation factor at 10 µM; actives 0.16% (n = 86,000); AID 750, 2007;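 active means activation factor of at least 2 for MT1-MMP transcription at 10 µM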
ERa SRC1 inh: ERα–SRC-1 coactivator interaction inhibitors, primary screen, biochemical, TR-FRET, ERα LBD, estradiol-bound; actives 1.7% (n = 86,000); inhibition, % at 25.6 µM; AID 629, 2007; TR-FRET ER-alpha LBD / SRC-1 peptide; in the data active means inhibition above about 50%;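 further: 0% = receptor plus peptide control and 100% = peptide only without receptor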
* hit, by the source's call; x = no result shown; [ ] = remark or other dose. Compounds with a hit are over-represented: about 3.8% of the library has one in this group of screens.

SMILES	ERa SRC1 pot	Candida biofilm	ERb SRC1 inh	Smad3 FoxH1 inh	MT1-MMP txn act	ERa SRC1 inh
COc1ccc(C[N+](C)(C)N)cc1OC	x	x	x	-1.6	x	x
O=C(CSc1ccccc1)NCc1ccco1	103.5	8.0	3.5	4.2	1.2	11.2
CCc1ccccc1NS(=O)(=O)c1ccc2[nH]cc(C(=O)NCc3ccco3)c(=O)c2c1	277.2*[fluorescence artefact?]	2.0	38.6	10.6	1	38.5
O=C(O)c1cc(C(=O)O)nc(C(=O)O)c1	x	x	x	7.1	x	x
N#CC1=C(N)OC2=C(CCC/C2=C/c2ccoc2)C1c1ccoc1 (configuration not stated)	35.9	8.2	73.4*[fluorescence artefact?]	17.1	1.3	73.8*
O=S(=O)(NCC(O)COCc1ccco1)c1cccs1 (configuration not stated)	89.9	1.7	50.4*	-2.7	1.1	52.8*[fluorescence artefact?]
O=C(Nc1ccc(N2CCCC2)cc1)c1ccc(Br)o1	58.4	-1.0	68.4*[fluorescence artefact?]	-15.8	0.5	59.2*[fluorescence artefact?]
Brc1ccccc1-c1nnc(CSc2nnnn2-c2ccccc2)o1	88.0	-1.1	26.6	4.2	1.2	51.0*
CCn1c(SCC(=O)NC(=O)NCc2ccco2)nnc1-c1cccs1	136.3	2.9	16.9	5.6	1.1	33.2
COc1c2c(c3c(c1CCC(=O)O)OC(C)(C)C=C3)OC(C)(C)C=C2	x	x	x	-6.3	x	x
CCOC(=O)C1CCN(C(=O)C2CCN(c3nc4ccc(OC)cc4s3)CC2)CC1	105.5	6.8	91.0*[fluorescence artefact?]	-4.2	1.1	-5.5
N#Cc1c(NC(=O)CSc2ncccn2)oc(-c2ccccc2)c1-c1ccccc1	59.6	4.4	45.3	5.4	1.1	59.9*
CCOC(=O)c1ccc(Nc2ncnc3c2cnn3C)cc1	110.8	5.5	72.1*[fluorescence artefact?]	-6.5	1.1	-2.7
CC(CC(=O)O)(CC(=O)O)c1ccccc1	x	x	x	10.2	x	x
Cc1ccc(-c2cc(C(=O)NCc3ccco3)c3ccccc3n2)o1	24.9	7.3	72.6*	22.0	1.3	82.2*
Nc1nc(N)[n+]([O-])c(N)c1NCO	x	x	x	3.6	x	x
CN[C@@H]1NC(=O)c2ccccc2N1Cc1ccc(F)cc1	x	x	x	-0.3	x	x
COC(=O)[C@@H]1C[C@H]1[C@@H](NS(=O)(=O)c1ccc(-c2ccccc2)cc1)c1ccccc1	x	x	x	x	1.2	x
COC(=O)c1ccc(C(NC(=O)OCc2ccccc2)/C(C)=C/[C@@H](C)C(=O)NCc2cccnc2)cc1 (some centres not stated)	x	x	x	x	1.8	x
CCOC(=O)c1sc(NC(=O)CSc2nc(C)cc(C)n2)c(C#N)c1C	89.6	6.9	3.4	2.8	1.2	2.4
CCc1ccc2[nH]c(=O)c(CN(Cc3ccc4c(c3)OCO4)C(=O)c3ccco3)cc2c1	73.8	4.2	41.4	-3.0	1.2	73.9*
COc1cccc(OCc2nnc(SCC(=O)NCc3ccco3)n2CCc2ccccc2)c1	174.5	8.6	43.9	3.0	1.1	57.1*
c1ccc(-c2cc3n(c2)CCc2ccccc2-3)cc1	83.7	6.5	-11.6	-1.7	2.6*	-27.5
COc1cccc(-c2ccc(-c3noc(-c4cccs4)n3)c(OC)n2)c1	310.3*[fluorescence artefact?]	1.1	17.2	-15.6	x	13.9
O=C(Cn1c(=O)oc2cc(S(=O)(=O)N3CCCC3)ccc21)N1CCN(c2ccccn2)CC1	111.2	12.1	5.2	2.7	1	0.6
SMILES	ERa SRC1 pot	Candida biofilm	ERb SRC1 inh	Smad3 FoxH1 inh	MT1-MMP txn act	ERa SRC1 inh
CCC(Sc1nc2cc3c(cc2c(=O)n1Cc1ccco1)OCO3)C(=O)Nc1cccc(OC)c1 (configuration not stated)	110.5	3.2	12.0	-2.1	0.9	8.2
COc1ccc(OC)c(C(c2nnnn2Cc2ccccc2)N2CCC(C(N)=O)CC2)c1 (configuration not stated)	112.6	-0.1	0.3	-20.0	1.1	-9.3
Cc1cc2ccccc2nc1SCC(=O)N1c2ccccc2CC1C (configuration not stated)	100.8	-3.0	0.3	-19.2	x	1.1
Cc1ccc2[nH]c(=O)c(-c3noc(-c4ccncc4)n3)cc2c1	103.6	1.2	8.3	0.7	1	4.5
CC(Cc1ccc(O)c(O)c1)C(C)Cc1ccc(O)c(O)c1 (configuration not stated)	40.3	12.2	82.8*[fluorescence artefact?]	4.3	1.1	65.9*
Cc1cc(NC(=O)c2cc(-c3ccccn3)nc3ccccc23)no1	87.6	7.5	-12.5	0.9	1.1	-6.8
